Screening data from PubChem BioAssay.
aSyn UTR act: Activators via SNCA 5'UTR binding, MLPCN; 300,000 tested, 7.1% active; activity score, % (tested at 7.5 µM), hits read low; alpha-synuclein 5'UTR reporter, activators screen; in the data active = activity score below about -60%
Of the large screens only hits and unclear results are named; the others gave an inactive call. Not all results are given here.

O=Cc1c(OCc2ccccc2)ccc2ccccc12	aSyn UTR act -130.5
CC(=O)C1CCCN(C(=O)c2ccc3oc(CCc4ccccc4)nc3c2)C1 (stereo not drawn)	aSyn UTR act -94.0
CN[C@H]1CCc2cc(OC)c(OC)c(OC)c2-c2ccc(N(C)CC(OC)OC)c(=O)cc21	none
CCCOc1ccc(/C=N/Nc2ccccn2)cc1OC	aSyn UTR act -177
CC(C)/C(=N\NC(=O)Nc1ccccc1)c1ccccc1	aSyn UTR act -70
Cc1ccc2cc3c(N)c4c(C)ccc(C)c4nc3nc2c1	aSyn UTR act -77
Cc1ccc2[nH]c3c(N4CCOCC4)ncnc3c2c1	aSyn UTR act -71.6
O=C(Cn1ncc(Cl)c(Cl)c1=O)N1CCN(Cc2ccccc2)CC1	aSyn UTR act -71
Cc1ccc(C(=O)Nn2cnc3ccccc3c2=O)cc1C	aSyn UTR act -115
CC(C)c1cc(C(=O)Nc2cccnc2)no1	aSyn UTR act -85
O=[N+]([O-])c1cccc(NC(=S)Nc2nc(-c3ccc(Cl)cc3Cl)cs2)c1	none
Cc1cc(N/N=C/c2ccccc2[N+](=O)[O-])nc(-n2nc(C)cc2C)n1	none
O=C(COc1ccc(F)c(Cl)c1)c1ccc[nH]1	aSyn UTR act -70.8
Cc1ccc(C)c(OCc2cc(C(=O)N3CC[C@H](O)C3)no2)c1	aSyn UTR act -127
Nc1ccc(-c2nc3ccc(-c4nc5ccccc5o4)cc3[nH]2)cc1	aSyn UTR act -215
Brc1ccccc1-n1nnc(-c2cccnc2)n1	aSyn UTR act -75.8
O=c1[nH][nH]c(-c2ccccc2O)c1C(C[N+](=O)[O-])c1ccc(Br)cc1 (stereo not drawn)	aSyn UTR act -95
Cc1cccc(C(=O)Nc2ccc(C(=O)/C=C/c3ccncc3)cc2)c1	aSyn UTR act -159.8
COc1cc(O)oc1C=Nc1ccc(Cl)cc1	aSyn UTR act -64.5
Cc1ccccc1OCC(=O)Nc1ccc2c(c1)OCCO2	aSyn UTR act -180
O=C(c1cc([N+](=O)[O-])ccc1N1CCCCC1)N1CCc2ccccc21	none
N#C/C(=C\c1ccc(N2CCOCC2)cc1)c1ccccc1	aSyn UTR act -132
CCCC(=O)Nc1ccc2oc(-c3cncc(Br)c3)nc2c1	aSyn UTR act -94.1
O=C(Nc1nnc(Cc2ccccc2)s1)c1ccco1	aSyn UTR act -94.7
CCOc1ccccc1C(=O)Nc1ccsc1C(=O)OC	none
CC1CCCCN1C(=O)CSc1nnc(-c2cccs2)o1 (stereo not drawn)	aSyn UTR act -108
Cc1ccc(N=Cc2cccc(O)c2O)c(C)c1	aSyn UTR act -62.5
COc1ccccc1/C=C/C(=O)NC(=S)Nc1ccccn1	aSyn UTR act -126
Cc1ccc2nc(-c3ccc(SCC(=O)Nc4ccc5c(c4)OCCO5)nc3)[nH]c2c1	aSyn UTR act -327.5
CC(=O)Nc1ccc(-c2nc3ccc(NC(C)=O)cc3o2)cc1	aSyn UTR act -103.9
COc1ccc(-c2nnn(Cc3ccccc3F)n2)cc1	aSyn UTR act -207
CC(=O)Nc1ccc2nc(N)sc2c1	aSyn UTR act -107.4
O=C(/C(=C(\O)c1ccccc1)c1nc2ccccc2[nH]1)c1ccccc1	aSyn UTR act -108
Cc1ccc2oc(C(=O)N(C)Cc3ccon3)c(C)c2c1	aSyn UTR act -153
CCN(CC)S(=O)(=O)c1ccc2nc(NC(=O)c3cccs3)sc2c1	aSyn UTR act -104
COc1ccc(C(=O)c2oc3ccc(OC)cc3c2N)cc1	aSyn UTR act -166.5
O=C(CSc1nc2ccccc2s1)c1ccc(O)cc1O	aSyn UTR act -66
Oc1ccc2ccccc2c1CNc1cnc2ccccc2c1	aSyn UTR act -97
O=C(/C=C/c1ccccc1Cl)Nn1cnc2ccccc2c1=O	aSyn UTR act -137
O=C(Nc1ccc2c(c1)CCC2)Nc1ccc(F)cc1F	aSyn UTR act -129
c1ccc(-n2cnc3cc(NCc4ccccn4)ccc32)cc1	aSyn UTR act -66.1
COc1ccc(Nc2n[nH]c(C)c2[N+](=O)[O-])cc1	aSyn UTR act -102
O=C(Cn1cc(C(F)(F)F)cc(Cl)c1=O)NCc1ccc(F)cc1	aSyn UTR act -81.2
CCCCC1CCC(c2nc(-c3ccccn3)no2)CC1 (stereo not drawn)	none
O=C(Oc1ccc(-c2cnc3ccccc3n2)cc1)c1ccc(Cl)c([N+](=O)[O-])c1	aSyn UTR act -129
O=C(c1ccc(Cl)cc1)c1cnc2ccccn12	aSyn UTR act -126
CC(=O)c1ccc(NC(=O)[C@@H]2CCCN2C(=O)OC(C)(C)C)cc1	aSyn UTR act -94
Clc1ccc(CSc2ncccn2)cc1	aSyn UTR act -80
CC1=CC(=C2N=C(c3ccccc3)OC2=O)C=C(C)O1	aSyn UTR act -146.0
c1ccc(N2CCN(c3nc4cc5c(cc4s3)OCO5)CC2)cc1	aSyn UTR act -142.4
CCC(=O)Nc1cccc(C(=O)OCC(=O)c2ccccc2Cl)c1	aSyn UTR act -171
N#Cc1ccccc1NC(=O)CSc1nccn1CCc1ccccc1	aSyn UTR act -149.4
CCOC(=O)Nc1ccc(Cc2ccncc2)cc1	aSyn UTR act -62.8
CC(=O)Nc1cccc(/C(C)=N/NC(=O)c2ccc3c(c2)OCO3)c1	aSyn UTR act -78
COc1ccc(-c2csc(NCc3ccco3)n2)cc1C	aSyn UTR act -194.9
CCOc1ccc(/C=C2/SC(=O)NC2=S)cc1	aSyn UTR act -95
CCCc1ccc(-c2cc(NC(=O)CSc3nnc(N)s3)n(-c3ccccc3)n2)cc1	aSyn UTR act -146.2
CCn1c2ccccc2c2cc(NC(=O)N3CCOCC3)ccc21	aSyn UTR act -84
C(=C\c1nc(-c2cccnc2)no1)/c1ccccc1	aSyn UTR act -153.5
CC1Sc2ccc(C(=O)OCc3ccccc3Cl)cc2NC1=O (stereo not drawn)	aSyn UTR act -147
CC(C)CCNc1nnnc2c1sc1nc(N3CCOCC3)c3c(c12)CC(C)(C)SC3	none
Cc1nc2ccc(NC(=O)C3COc4ccccc4O3)cc2s1 (stereo not drawn)	aSyn UTR act -141
CC1(C)C2C/C(=N\O)C(C)(/[N+]([O-])=C/c3cccc([N+](=O)[O-])c3)CC21 (stereo not drawn)	aSyn UTR act -62
CCCOC(=O)c1ccc(NC(=O)C2CCCO2)cc1 (stereo not drawn)	aSyn UTR act -110.4
CN1N=C(C(=O)Nc2ccc3c(c2)CCC3)CCC1=O	aSyn UTR act -140.4
Cc1cccn2c(=O)c3cc(C(=O)N4CCCCC4)sc3nc12	aSyn UTR act -64.1
O=C(CSc1nnc(-c2cccnc2)o1)Nc1ccc(Br)cc1	aSyn UTR act -76.7
CCCc1nnc(NC(=O)c2cccc(OC)c2)s1	aSyn UTR act -91
O=C(Nc1ccccc1Cl)c1ccccc1	aSyn UTR act -86.8
O=C(/C=C/c1ccc([N+](=O)[O-])s1)N1CCCC1	aSyn UTR act -101.7
CCc1c(C)sc(NC(=S)Nc2nc(C)cc(C)n2)c1C(=O)OC	aSyn UTR act -98
Cc1cc(NC(=O)NC(=O)c2ccccc2)no1	aSyn UTR act -119.9
COC(=O)c1cnc(SCC(=O)c2ccccc2)n1C	aSyn UTR act -93.9
O=C(c1ccc(COc2ccccc2Br)cc1)N1CCCCC1	aSyn UTR act -77
O=Cc1cc2ccccc2nc1SCc1ccc(Cl)cc1	none
O=C(Cn1nnc(-c2ccccc2Cl)n1)N1CCCCC1	aSyn UTR act -98
COCCn1c(C)cc(C2=NNC(=NC3CC3)SC2)c1C	none
COc1ccc(C(=O)n2c(N)nc3ccccc32)cc1OC	aSyn UTR act -177
CC1(C)OC(=CC=Nc2ccc(Cl)cc2)OC1(C)C	none
Cc1ccc(O)c(C(=O)/C=C/c2ccc3c(c2)OCCCO3)c1	aSyn UTR act -188
Cc1ccc(-n2ncc(C(=O)Nc3cc(Cl)cc(Cl)c3)c2C2CCNCC2)cc1C	none
O=C(Nc1nc2ccccc2[nH]1)c1ccc(Cl)cc1	none
